Reference: PubChem BioAssay (NCI)
Where “and” joins values, the source holds several entries; their conditions need not be identical. Identical values can stand only once. The panel holds about 83,000 compounds, 20% with a hit somewhere; the sample as a whole holds those more often.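 Negative percent growth values reflect cell death: -40 means 40% of the cells present at the start died, and -100 means all died.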 Calls of active or inactive are those of the source. How the source made its calls: active means growth percent below 10; inactive means the rest.

Experiments:
Test in all cases: NCI-60 one-dose screen, 48 h (100 = growth as untreated, 0 = no growth, -100 = all killed)
Settings in all cases: 10 µM unless noted
SK-MEL-2 melanoma = system: SK-MEL-2 melanoma
EKVX NSCLC = system: EKVX NSCLC
SN12C renal = system: SN12C renal
UO-31 renal = system: UO-31 renal
TK-10 renal = system: TK-10 renal
ACHN renal = system: ACHN renal
CAKI-1 renal = system: CAKI-1 renal
A498 renal = system: A498 renal
CCRF-CEM leukemia = system: CCRF-CEM leukemia
MOLT-4 leukemia = system: MOLT-4 leukemia
SR leukemia = system: SR leukemia
RPMI-8226 leukemia = system: RPMI-8226 leukemia
OVCAR-8 ovarian = system: OVCAR-8 ovarian
OVCAR-5 ovarian = system: OVCAR-5 ovarian
OVCAR-4 ovarian = system: OVCAR-4 ovarian
SK-OV-3 ovarian = system: SK-OV-3 ovarian
IGROV1 ovarian = system: IGROV1 ovarian
OVCAR-3 ovarian = system: OVCAR-3 ovarian
HS 578T breast = system: HS 578T breast
NCI/ADR-RES ovarian = system: NCI/ADR-RES ovarian

Structure (SMILES)	growth (SK-MEL-2 melanoma)	growth (EKVX NSCLC)	growth (SN12C renal)	growth (UO-31 renal)	growth (TK-10 renal)	growth (ACHN renal)	growth (CAKI-1 renal)	growth (A498 renal)	growth (CCRF-CEM leukemia)	growth (MOLT-4 leukemia)	growth (SR leukemia)	growth (RPMI-8226 leukemia)	growth (OVCAR-8 ovarian)	growth (OVCAR-5 ovarian)	growth (OVCAR-4 ovarian)	growth (SK-OV-3 ovarian)	growth (IGROV1 ovarian)	growth (OVCAR-3 ovarian)	growth (HS 578T breast)	growth (NCI/ADR-RES ovarian)
COc1ccc(C2c3[nH]c4ccc(Cl)cc4c3CCN2c2oc(CO)nc2C#N)cc1 (stereo not given)	81.6% (inactive)	59.4% (inactive)	66.4% (inactive)	54% (inactive)	93.9% (inactive)	45.3% (inactive)	36.5% (inactive)	68.7% (inactive)	37.3% (inactive)	29.3% (inactive)	17.4% (inactive)	46.3% (inactive)	45.9% (inactive)	78.1% (inactive)	69.7% (inactive)	101% (inactive)	39.4% (inactive)	46.7% (inactive)	69.1% (inactive)	43% (inactive)
C/C=C/CC(C)C(O)[C@H](NC(=O)[C@@H]1CCCN1C(=O)[C@](C)(CC)NC(=O)CCCCCCCCC)C(=O)N[C@@](C)(CC)C(=O)N[C@@H](CCC(N)=O)C(=O)N[C@H](CCC(N)=O)C(=O)NC(C)(C)C(=O)NC(C)(C)C(=O)N[C@@H](CCC(N)=O)C(=O)N[C@H](CC(C)C)C(=O)N[C@H](CO)CC(C)C (stereo not given in full)	108% (inactive) and -50% (active)	55.1% (inactive) and -69.6% (active)	28.8% (inactive) and -51.5% (active)	55.2% (inactive) and -79.7% (active)	107% (inactive) and -11.3% (active)	76.8% (inactive) and -79.3% (active)	42% (inactive) and -69.1% (active)	12.7% (inactive) and -50.9% (active)	60.2% (inactive) and -40% (active)	49.5% (inactive) and -8.22% (active)	12.6% (inactive) and 1.7% (active)	50.5% (inactive) and -38.3% (active)	42.1% (inactive) and -54.9% (active)	71% (inactive) and -92% (active)	86.8% (inactive) and 43.1% (inactive)	107% (inactive) and 19.3% (inactive)	52.1% (inactive) and -14.1% (active)	7.49% (active)	6.26% (active) and -64.4% (active)	71.4% (inactive) and -70.3% (active)
CC1(C)CC[C@]2(C(=O)O)CC[C@]3(C)C(=CC[C@@H]4[C@@]5(C)CC[C@H](NOCCCN)C(C)(C)[C@@H]5CC[C@]43C)[C@@H]2C1	93.3% (inactive)	83.9% (inactive)	83.5% (inactive)	71.4% (inactive)	122% (inactive)	97.8% (inactive)	93.7% (inactive)	110% (inactive)	66.4% (inactive)	75.3% (inactive)	-8% (active)	34.7% (inactive)	95.2% (inactive)	100% (inactive)	95.2% (inactive)	95.8% (inactive)	99.3% (inactive)	95.6% (inactive)	87.1% (inactive)	99.4% (inactive)
CCCCN1C(=O)/C(=c2\sc3n(c2=O)C2C(NN=3)N(CC)C(=O)N2CC)c2cccc(C)c21 (stereo not given)	97.6% (inactive)	46.6% (inactive)	62% (inactive)	54.7% (inactive)	82.9% (inactive)	47.2% (inactive)	35.3% (inactive)	5.04% (active)	18.7% (inactive)	45.1% (inactive)	15.1% (inactive)	20.3% (inactive)	44.6% (inactive)	50.9% (inactive)	53.8% (inactive)	82% (inactive)	34.7% (inactive)	28.9% (inactive)	34.4% (inactive)	24.6% (inactive)
COc1ccc(/C=N/NC(=O)CSc2nc(-c3cnccn3)cc(-c3cccs3)c2C#N)cc1OC	102% (inactive)	85.9% (inactive)	91.1% (inactive)	89% (inactive)	123% (inactive)	83% (inactive)	88.1% (inactive)	38.2% (inactive)	93.9% (inactive)	90.8% (inactive)	81.8% (inactive)	70.5% (inactive)	84.7% (inactive)	104% (inactive)	97.6% (inactive)	120% (inactive)	104% (inactive)	99% (inactive)	69.8% (inactive)	96.6% (inactive)
N#Cc1cnc2ccc(-c3cnc4n[nH]nc4c3)cc2c1N1CCc2cc(F)c(Cl)cc21	-22.6% (active)	3.17% (active)	14.8% (inactive)	2.18% (active)	-11.4% (active)	13.6% (inactive)	6.12% (active)	-11.8% (active)	10.6% (inactive)	-1.31% (active)	3.77% (active)	15.8% (inactive)	16.7% (inactive)	31.6% (inactive)	-16.9% (active)	-0.177% (active)	-8.77% (active)	26.2% (inactive)	-10.7% (active)	45% (inactive)
CNCCN(C)c1ccc(Nc2cc(NC3CC3)n3ncc(C#N)c3n2)cc1NC(C)=O	-20.4% (active)	7.67% (active)	22.4% (inactive)	6.68% (active)	-29.9% (active)	15.1% (inactive)	-36.6% (active)	-36.5% (active)	13.2% (inactive)	8.27% (active)	6.13% (active)	12.2% (inactive)	21.7% (inactive)	7.68% (active)	2.94% (active)	-13.6% (active)	-18.3% (active)	-16.9% (active)	-19% (active)	45.5% (inactive)
Clc1cccc(/C=N/Nc2nc(N/N=C/c3cccc(Cl)c3)nc(N3CCCCC3)n2)c1	86.1% (inactive)	78.4% (inactive)	92.4% (inactive)	76.7% (inactive)	106% (inactive)	101% (inactive)	92.4% (inactive)	92.2% (inactive)	75% (inactive)	68.7% (inactive)	74.6% (inactive)	72.4% (inactive)	89.2% (inactive)	110% (inactive)	90.2% (inactive)	109% (inactive)	105% (inactive)	91.4% (inactive)	105% (inactive)	95.2% (inactive)
O=C(CSc1nc2ccccc2c(=O)n1-c1ccc(Cl)cc1)N/N=C/c1ccc(Oc2ccc(Cl)cc2)cc1	54.3% (inactive)	40.8% (inactive)	45.3% (inactive)	93.1% (inactive)	39.7% (inactive)	63.5% (inactive)	33% (inactive)	-42.3% (active)	-2.67% (active)	-25.1% (active)	32.9% (inactive)	24.7% (inactive)	13.4% (inactive)	70.6% (inactive)	1.7% (active)	33.8% (inactive)	20.6% (inactive)	87.3% (inactive)	21.4% (inactive)	15.7% (inactive)
CC(C)NC(=O)c1cc(-c2ccc(NC(=O)Nc3ccc(F)c(C(F)(F)F)c3)cc2)nc2cccnc12	107% (inactive)	95.3% (inactive)	98.4% (inactive)	92.3% (inactive)	96.6% (inactive)	90.5% (inactive)	97.7% (inactive)	89.7% (inactive)	90.2% (inactive)	117% (inactive)	81.6% (inactive)	89.8% (inactive)	79.5% (inactive)	113% (inactive)	92.3% (inactive)	105% (inactive)	110% (inactive)	109% (inactive)	87.6% (inactive)	98.2% (inactive)
COC(=O)c1cccc(NC2=CC(=O)C(C)=C(C)C2=O)c1	101% (inactive)	100% (inactive)	93.3% (inactive)	94.5% (inactive)	133% (inactive)	100% (inactive)	86.5% (inactive)	78.7% (inactive)	52.8% (inactive)	40% (inactive)	45.5% (inactive)	80.8% (inactive)	87.9% (inactive)	109% (inactive)	24.3% (inactive)	105% (inactive)	89.5% (inactive)	8.14% (active)	116% (inactive)	87.2% (inactive)
N#Cc1c(-c2cccs2)cc(-c2cnccn2)nc1SCC(=O)N/N=C/c1cccs1	78.5% (inactive)	59% (inactive)	52.1% (inactive)	89.1% (inactive)	65.1% (inactive)	49.8% (inactive)	30% (inactive)	25.5% (inactive)	90.6% (inactive)	85.2% (inactive)	74.7% (inactive)	25.1% (inactive)	56.3% (inactive)	82.8% (inactive)	72.1% (inactive)	56.5% (inactive)	74.6% (inactive)	62.3% (inactive)	58.7% (inactive)	52.9% (inactive)
CC(Nc1ncnc2ccc(-c3cnc4cnccn34)cc12)c1ccccc1 (stereo not given)	64% (inactive)	30.4% (inactive)	51.9% (inactive)	15.7% (inactive)	20.9% (inactive)	22.8% (inactive)	27.6% (inactive)	65.3% (inactive)	61.1% (inactive)	37.5% (inactive)	38.9% (inactive)	46.6% (inactive)	59.7% (inactive)	68.2% (inactive)	41.4% (inactive)	60.6% (inactive)	5.93% (active)	67.5% (inactive)	63.1% (inactive)	52.6% (inactive)
Cn1cc(-c2nc(N)nnc2-c2c[nH]c3ccc(Br)cc23)c2cc(F)ccc21	113% (inactive)	78.5% (inactive)	102% (inactive)	58.8% (inactive)	131% (inactive)	78.5% (inactive)	67.8% (inactive)	98.9% (inactive)	83.2% (inactive)	69.4% (inactive)	50% (inactive)	80.2% (inactive)	96.8% (inactive)	110% (inactive)	94.5% (inactive)	118% (inactive)	73% (inactive)	99.6% (inactive)	96.4% (inactive)	89.8% (inactive)
